# Compound activity as filed in PubChem BioAssay.
# Rows were chosen to be rich in hits. Some 3.2% of all compounds tested hit in one or more screens of this group.
# TcdB inh: blocks C. difficile toxin B glycohydrolase activity; P18177; TcdB glycohydrolase enzymatic assay, plate reader; inhibition, % at 9.99 µM; hit rate 0.24% among 350,000; in the data active means inhibition above about 10%
# GDH-TPI counter: inhibits GDH-TPI coupling enzymes, artifact for Mtb FBA screen | GDH-TPI coupled enzyme counterscreen, NADH absorbance | inhibition, % at 4.8 µM | hit rate 1.2% among 360,000; in the data active means inhibition above about 30%;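 further: 0% = DMSO wells and 100% = wells lacking the enzyme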
# PrPC surface inh: inhibitors of human cell surface prion protein PrPC | inhibition, % at 13.8 µM | hit rate 0.43% among 370,000 | P04156 | TR-FRET read-out; in the data active means inhibition above about 24%; further: 0% = median of the test wells and 100% = reference compound wells
# Mtb FBA inh: inhibits M. tuberculosis FBA enzyme; purified M. tuberculosis FBA, fluorescence read-out; AID 588726; hit rate 2.3% among 360,000; P9WQA3; inhibition, % at 1 µM; in the data active means inhibition above about 27%;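 further: 0% = vehicle and 100% = reference inhibitor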
# Y pestis TopoI: blocks Yersinia pestis topoisomerase I activity; Y. pestis Topo-I cleavage product accumulation, plate reader; hit rate 0.064% among 360,000; activity, % at 10 µM; in the data active means activity above about 50%, passing the limit was not always enough; inconclusive means no clear call, values can overlap the other calls
# PrPC TRFRET cf: cell surface PrPC inhibition, TR-FRET confirmation; hit rate 65% among 1,500; cell surface PrPC level; inhibition, % at 13.8 µM; AID 743200; shares compounds with PrPC surface inh; in the data active means inhibition above about 25%
# LD9 cytotox: counter-screen for PrPc inhibitors: cytotoxicity in LD9 cells. shares compounds with PrPC surface inh. hit rate 29% among 1,500. luminescence viability. inhibition, % at 13.8 µM; in the data active means inhibition above about 9.5%
# Active calls of the source: *; ? = inconclusive; · = no result given.
SMILES,TcdB inh,GDH-TPI counter,PrPC surface inh,Mtb FBA inh,Y pestis TopoI,PrPC TRFRET cf,LD9 cytotox
S=c1nc[nH]c2c1cnn2-c1ccccc1,0,14,36*,-4,-10,43*,-1
Cc1cc(SCC(=O)NC2CCCC2)nc2ccccc12,-1,1,28*,0,-1,39*,-3
N#Cc1nc(-c2ccccc2Cl)oc1NCC1CCCO1 (configuration not stated),2,28,6,19,-8,·,·
Cc1ccc(S(=O)(=O)N2CCN(CC(O)c3ccccc3)CC2)cc1C (configuration not stated),1,-2,57*,0,1,6,-5
Cc1ccc(S(=O)(=O)N[C@@H]2C=C[C@H](CC(=O)NCCCN(C)C)O[C@H]2CO)cc1,-1,·,·,·,·,·,·
O=C(/C=C/NCc1cccnc1)C(F)(F)C(F)(F)F,0,8,8,1,-7,·,·
O=C(N/N=C/C=C/c1ccccc1)c1ccccc1Br,·,25,-10,-2,1,·,·
COc1ccc(CC(=O)NC(c2ccccc2)c2ccc(C)cc2)c(OC)c1 (configuration not stated),1,11,30*,-3,48,28*,-9
N#C/C(=N/Nc1ccc(OC(F)(F)F)cc1)C(N)=S,-1,10,26*,-21,-7,38*,28*
Cc1ccccc1-c1cnc2c(c1)C(=O)N([C@H](C)CO)C[C@H](C)[C@@H](CN(C)C(=O)c1ccncc1)O2,2,·,·,·,·,·,·
CC(C)NC(=O)N(C)C[C@@H]1Oc2ccc(NC(=O)C3CC3)cc2CC(=O)N([C@@H](C)CO)C[C@H]1C,-2,·,·,·,·,·,·
Cc1ccc(/C=N/NC(=O)c2nnn(-c3nonc3N)c2CN(C)C)s1,1,24,-5,7,0,·,·
NS(=O)(=O)c1ccc(CCNC(=O)CSc2ncnc3ccccc23)cc1,1,-3,27*,5,6,45*,2
Cc1sc2ncnc(Sc3ccccc3C(=O)Nc3ccc(Br)cc3)c2c1C,3,3,25*,3,-10,31*,-3
CC(NC(=O)c1cc(COc2ccc3ncccc3c2)on1)c1ccc(F)cc1 (configuration not stated),1,9,33*,8,-4,34*,11*
COc1ccccc1NC(=S)NCc1ccc2c(c1)cc(C)n2C,3,-1,50*,-2,-15,7,-10
Nc1ccc2c(c1)C(=O)c1ccccc1-2,3,-11,6,-1,-11,·,·
CC(C)CC(=O)Nc1ccc(-c2cn3ccsc3n2)cc1,·,8,13,3,-1,·,·
CC(=O)OC1CCC2(C)C(CCC3C4CC=C(C(C)=O)C4(C)OC(=O)CC32)C1 (configuration not stated),6,-6,72*,0,6,-16,91*
Cc1noc(C)c1S(=O)(=O)Nc1ccc2c(c1)C(=O)N([C@H](C)CO)C[C@H](C)[C@H](CN(C)C(=O)NC(C)C)O2,-2,·,·,·,·,·,·
CCS(=O)(=O)N1CC(=O)N2[C@H](CO)[C@@H](c3ccc(C#CCC4CCCC4)cc3)[C@@H]2C1,1,·,·,·,·,·,·
CCOP(=S)(OCC)Oc1ccc2c(C)c(Cl)c(=O)oc2c1,2,10,68*,9,-8,37*,1
CC(C)NC(=O)N[C@@H]1CC[C@@H](CCn2cc(-c3ccc(F)cc3)nn2)O[C@H]1CO,1,·,·,·,·,·,·
CCN(CC)c1ccc(C(=C2C=CC(=[N+](CC)CC)C=C2)c2ccccc2)cc1,7,4,85*,0,-8,90*,99*
CCOc1ccc(NC(=O)Nc2ccc(Cc3ccncc3)cc2)cc1,0,1,33*,-2,2,29*,4
SMILES,TcdB inh,GDH-TPI counter,PrPC surface inh,Mtb FBA inh,Y pestis TopoI,PrPC TRFRET cf,LD9 cytotox
O=C(Nc1ccn(Cc2ccccc2F)n1)c1ccc(COc2ccc(Br)cc2)cc1,·,9,32*,-2,3,23,8
CN1CCN(C(=O)C[C@@H]2C=C[C@@H](NC(=O)Nc3ccccc3F)[C@H](CO)O2)CC1,2,·,·,·,·,·,·
CC(O)CC(=O)OC[C@]12CC[C@H]3[C@@](C)(CC[C@H]4C(C)(C)CCC[C@]34C)[C@@H]1CC(C1=CC(=O)OC1O)O2 (some centres not stated),1,-2,34*,-1,33,26*,64*
COCC#Cc1ccc([C@@H]2[C@@H](CO)N3C(=O)CN(C(=O)Nc4ccccc4F)C[C@H]23)cc1,-1,·,·,·,·,·,·
CC(=O)N1CCC(C(=O)NC2CCCc3c2cnn3-c2cc(F)cc(F)c2)CC1 (configuration not stated),-2,3,85*,6,-5,0,-6
Cc1csc(NC(=O)CSc2nc(C(C)C)nc3c2c(=O)n(C)c(=O)n3C)n1,-7,7,27*,1,2,20,8
COC(=O)c1c(C)n(-c2ccc(OC)cc2)c2ccc(O)cc12,·,10,10,2,-3,·,·
CC(Sc1ncnc2ccccc12)C(=O)Nc1ccc2c(c1)OCCO2 (configuration not stated),·,12,43*,0,27,28*,4
Cc1ccc(NC(=O)c2cc(S(=O)(=O)N(C)C)ccc2N2CCCC2)cc1S(=O)(=O)N(C)C,0,2,44*,1,10,37*,-5
NS(=O)(=O)c1cccc(NC(=O)CSc2ncnc3ccccc23)c1,1,11,37*,7,3,36*,-8
CCOc1cc(C(=S)N2CCCC2)ccc1OCc1ccccc1,0,14,27*,2,7,7,-5
C=C1C(=O)C23C(O)C1CCC2C12CCCC(C)(COC(C)=O)C1C(O)C3(O)OC2 (configuration not stated),0,11,75*,0,38,77*,93*
O[C@@H]1[C@@H](O)C=C2CCN3Cc4cc5c(cc4[C@H]1C23)OCO5 (some centres not stated),1,7,89*,2,1,92*,28*
C=CC(=O)N1C/C(=C/c2ccc(F)cc2)C(=O)/C(=C\c2ccc(F)cc2)C1,-3,19,41*,0,43,9,75*
